From PubChem BioAssay
LRH-1 inv ag = NR5A2 inverse agonism in reporter assay | O00482 | HEK293T StAR-luciferase reporter, LRH-1 transfected, 24 h | inhibition, % at 3.6 µM | hit rate 0.13% among 360,000;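 active = inhibition above the mean inhibition of all tested compounds plus 3 SD, cut at about 73% in these data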;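 also: 0% = DMSO wells and 100% = reporter-only cells lacking LRH-1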
Target sequence (O00482 whole entry, looked up): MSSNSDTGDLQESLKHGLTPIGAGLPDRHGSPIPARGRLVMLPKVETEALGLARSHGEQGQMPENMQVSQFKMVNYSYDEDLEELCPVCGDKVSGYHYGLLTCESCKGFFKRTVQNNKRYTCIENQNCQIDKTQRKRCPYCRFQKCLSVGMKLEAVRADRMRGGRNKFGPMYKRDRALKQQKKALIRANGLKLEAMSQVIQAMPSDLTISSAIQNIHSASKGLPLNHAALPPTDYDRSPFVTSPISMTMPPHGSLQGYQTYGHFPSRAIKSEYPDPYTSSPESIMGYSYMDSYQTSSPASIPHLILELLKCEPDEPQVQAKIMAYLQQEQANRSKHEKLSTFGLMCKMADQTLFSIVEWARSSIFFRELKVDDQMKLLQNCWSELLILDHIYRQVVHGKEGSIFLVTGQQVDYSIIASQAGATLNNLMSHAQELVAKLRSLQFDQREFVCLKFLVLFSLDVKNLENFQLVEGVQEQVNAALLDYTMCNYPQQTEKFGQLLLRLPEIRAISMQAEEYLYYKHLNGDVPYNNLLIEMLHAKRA
COUP-TFII inh = blocks human COUP-TFII nuclear receptor | P24468 | HEK293T NGFI-A luciferase reporter, luminescence | inhibition, % at 8.6 µM | hit rate 0.7% among 370,000 | AID 686940;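 active = inhibition above a per-plate cutoff, mean inhibition of test wells between control levels plus 3 SD, cut at about 38% in these data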;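 also: cells cotransfected with COUP-TFII expression vector driving the NGFI-A reporter; 0% = median of COUP-TF2 test wells and 100% = reporter-only cells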
NCOA2 inhibitor = human SRC2 (NCOA2) inhibition. HEK293 GAL4-SRC2 luciferase reporter, luminescence. AID 651957. hit rate 0.17% among 370,000. Q15596. inhibition, % at 9 µM;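 active = inhibition above the mean inhibition of all tested compounds plus 3 SD, set per campaign, cut at about 52% in these data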;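 also: 0% = DMSO treated cells and 100% = cells given Gossypol at 36 µM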
SRC1 inh = inhibitors of human steroid receptor coactivator 1 (SRC1); Q15788; HEK293 GAL4-SRC1 luciferase reporter, luminescence; inhibition, % at 3.6 µM; hit rate 0.12% among 360,000; AID 588354;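 active = inhibition above the campaign mean plus 3 SD, with each screening campaign given its own cutoff, cut at about 60% in these data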;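 also: 0% = DMSO treated cells and 100% = gossypol at 36 µM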
NCOA3 inh = human NCOA3 inhibition; inhibition, % at 3.6 µM; HEK293 GAL4-SRC3 luciferase reporter, luminescence; hit rate 0.17% among 360,000;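 active = inhibition above a per-campaign cutoff, the mean of all compounds plus 3 SD, cut at about 60% in these data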;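 also: 0% = DMSO-treated cells and 100% = gossypol-treated cells at 36 µM; higher means less SRC3-driven luciferase light from the GAL4 reporter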
Gli-Sufu block = Gli-Sufu pathway antagonism; AID 588413; Sufu-KO-LIGHT fibroblasts, Gli luciferase reporter luminescence; inhibition, % at 5 µM; hit rate 0.74% among 340,000;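 active = inhibition above about 55%, limit read from the data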;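 also: 0% = DMSO-treated cells and 100% = wells with medium but no cells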
Gli-Sufu confirm = confirmation of Gli-SUFU pathway antagonists; shares compounds with Gli-Sufu block; Sufu-KO-LIGHT cells, Gli luciferase reporter, luminescence; inhibition, % at 5 µM; hit rate 40% among 2,500;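 active = mean inhibition at 5 µM reaching about 45%, limit read from the data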;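 also: plate controls were DMSO-treated cells for no effect and wells lacking cells for full effect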
Gli cytotox = cytotoxicity counter-screen for Gli-SUFU antagonists. shares compounds with Gli-Sufu block. Sufu-KO-LIGHT cells cytotoxicity, ATP luminescence. cytotoxicity, % at 5 µM. hit rate 32% among 2,500;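 active = mean cytotoxicity at 5 µM above about 25%, limit read from the data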;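 also: cells exposed to compound overnight for roughly 16 to 18 hours; plate controls were DMSO wells with cells for no effect and medium without cells for full effect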
Wnt3a counter = counter-screen for Gli-SUFU antagonists: Wnt3a reporter inhibition; AID 651995; shares compounds with Gli-Sufu block; inhibition, % at 6.25 µM; hit rate 20% among 2,500; Wnt-LIGHT cells, Wnt3a-driven luciferase reporter, luminescence;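 active = mean inhibition above about 25%, limit read from the data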
* marks the source's active call; other numbers are inactive results; · = no result shown. Compounds with a hit are over-represented: about 1.3% of the library has one in this group of screens.

SMILES	LRH-1 inv ag	COUP-TFII inh	NCOA2 inhibitor	SRC1 inh	NCOA3 inh	Gli-Sufu block	Gli-Sufu confirm	Gli cytotox	Wnt3a counter
Cc1nnsc1C(=O)Nc1ccc(S(=O)(=O)N2CCC(C)CC2)cc1	-9	3	6	-2	11	54	28	23	-59
COc1cc(OC)c(CN2CCC(Cc3ccccc3)CC2)cc1Br	9	-34	5	4	4	53	23	21	-36
NC(N)=NN=C(c1ccc(F)cc1)c1ccc(C(F)(F)F)cc1	12	-67	-2	12	22	57*	36	50*	-43
O=C(Nc1ccc(NS(=O)(=O)c2ccccc2)cc1)c1ccc(Cl)cc1	11	-13	12	3	16	4	·	·	·
CC(Oc1cccc2c1OC(C)(C)C2)C(=O)O (stereo not drawn)	9	-10	1	-8	3	96*	10	-7	12
CCN(Cc1ccncc1)C(=O)c1cc(COc2ccc(F)cc2F)on1	14	11	-11	-10	3	51	32	-8	-22
CC1(C)CC(=O)c2c(O)cc(OCc3ccc(Br)cc3)cc2O1	-120	-41	-67	-95	-83	96*	-40	22	-123
Cc1ccc(NC2=C(Cl)C(=O)OC2OC(C)C)c(C)c1 (stereo not drawn)	18	9	-8	11	5	14	·	·	·
O=C(O)Cn1cnc2c(OCc3ccccc3)ncnc21	0	-9	18	3	-36	18	·	·	·
CCc1ccccc1NC(=O)CN(c1cccc(OC)c1)S(C)(=O)=O	5	6	-8	16	2	92*	13	6	-11
COC(=O)c1cc(S(=O)(=O)N2CCN(c3ccc([N+](=O)[O-])cc3)CC2)c[nH]1	9	-11	0	-11	-9	51	21	-1	-68
CN1CCN(NC(=O)c2ccc(Cl)s2)CC1	9	14	-2	-11	14	52	14	0	15
CN1/C(=C\C(=S)NC(=O)c2ccc([N+](=O)[O-])cc2)C(C)(C)c2ccccc21	12	-3	-9	-7	17	62*	17	20	26*
CCc1c(-c2ccc(F)cc2F)ncn1CCc1ccccc1OC	·	2	-14	·	·	·	·	·	·
Cc1c(C(=O)N(Cc2ccccc2)C2CCS(=O)(=O)C2)oc2ccccc12 (stereo not drawn)	1	-8	0	-2	-2	11	·	·	·
CC(=O)NS(=O)(=O)c1ccc(NC(=S)NC(=O)C(C)C)cc1	16	-2	-24	-4	12	93*	31	5	-14
CC[N+](C)(CC)CCC(c1ccccc1)C1CCCCC1 (stereo not drawn)	-16	8	16	-16	0	56*	50*	18	-19
C/C(N)=C(/C#N)C(=O)COC(=O)c1ccncc1	18	8	-9	0	6	95*	8	22	-4
Cc1ccccc1OCc1n(CC(=O)OC2CC(C)CCC2C(C)C)c2ccccc2[n+]1C (stereo not drawn)	24	1	6	-5	34	50	·	·	·
CCOc1ccc(CN(C)CC(=O)Nc2ccc3c(c2)CCC3)cc1OC	8	-1	11	-6	12	53	24	22	-30
CSc1nc2[nH]c3c(c2c2nncn12)CC(C)(C)OC3	17	-5	-26	-17	-5	98*	27	5	-15
CCC(C)[C@H](NC(=O)c1cn(CC)c2cc3c(cc2c1=O)OCO3)C(=O)NCCCn1ccnc1 (stereo partly drawn)	-12	9	-14	-11	-12	53	5	-9	18
COc1ccc(Cc2n[nH]c(=S)o2)cc1	11	-24	2	-16	-14	55	19	1	-4
Cc1ccnc(NC(=O)CCC(=O)N(CC(=O)NCc2ccc(F)cc2)c2ccc(F)cc2)c1	9	1	-4	5	-16	-25	·	·	·
O=C(C1CCN(Cc2ccc(F)cc2)CC1)N(CCc1ccccc1)Cc1ccccc1	-29	-6	24	-13	12	58*	24	2	-49
SMILES	LRH-1 inv ag	COUP-TFII inh	NCOA2 inhibitor	SRC1 inh	NCOA3 inh	Gli-Sufu block	Gli-Sufu confirm	Gli cytotox	Wnt3a counter
O=C(c1cc(F)ccc1F)N1CCC(N2CCC(C(=O)N3CCCC3)CC2)CC1	5	2	-15	11	-25	57*	13	18	-19
COc1ccc(CC(=O)NNC(=O)CCC(=O)Nc2cc(C)ccc2C)cc1	5	6	8	1	13	82*	11	15	-1
COC(=O)c1cccc(OC[C@@H](O)CN2CCC(C(O)(c3ccccc3)c3ccccc3)CC2)c1	·	-22	-1	·	·	·	·	·	·
CC(C)CCOC(=O)C[N+](C)(C)CCOC1CC2CCC1(C)C2(C)C (stereo not drawn)	35	8	11	-3	16	77*	73*	23	23
CNC(=O)CSc1nc2nn(-c3ccccc3)c(=O)c-2c2n1CCCCC2	32	·	·	23	28	56*	23	6	-28
CCOc1ccc2nc(N3CCCC(C(=O)NCCCN4CCCCC4)C3)sc2c1 (stereo not drawn)	-47	-21	-25	-38	-43	65*	20	11	-212
CC(C)C(=O)Nc1nnc(CCc2nnc(NC(=O)C(C)C)s2)s1	10	3	22	6	5	-3	·	·	·
Cc1cccc(Oc2ccc(NC(=O)c3ccccc3C(=O)O)cc2)c1C	22	25	-38	-29	-8	-5	·	·	·
CCCCC(=O)NC(c1ccc(N(C)C)cc1)c1ccc2cccnc2c1O (stereo not drawn)	13	-31	3	46	44	88*	86*	37*	93*
CC(C)C[C@H]1COc2c(Cl)cccc2S(=O)(=O)N1Cc1cccc(Cl)c1	·	7	9	·	·	·	·	·	·
O=C(N[C@H](C(=O)N1CCC[C@H]1C(=O)NC1CCCC1)c1ccccc1)c1ccc(Cl)cc1Cl	·	-7	-35	·	·	·	·	·	·
COc1ccc(N2CCN(C(=O)c3ccc(NS(=O)(=O)c4cccc(F)c4)cc3)CC2)cc1	12	11	-4	0	6	-13	·	·	·
CC(C)(C)c1ccc(/C=C(\c2nc3ccccc3[nH]2)S(=O)(=O)c2ccccc2)cc1	41	·	·	0	30	-10	·	·	·
COC(=O)[C@]12C[C@H](CC(=O)NCCCN3CCCC3=O)C(=O)N(CCC3=CCCCC3)C1=C[C@H](COCc1ccccc1)O[C@@H]2C	·	-7	3	·	·	·	·	·	·
COCc1[nH]nc2c1C(c1ccc(Br)cc1)N(Cc1ccccc1)C2=O (stereo not drawn)	·	9	4	·	·	·	·	·	·
CC1CCCC(C)N1CCCNC(=O)CCn1c(=O)c2cccn2c2cccnc21 (stereo not drawn)	17	0	-23	-17	22	6	·	·	·
